The target of experiment [1] is Calcium and integrin-binding protein 1 (Homo sapiens) (UniProt Q99828). The experiment can be described thus: Primary qHTS for Identification of Calcium Integrin Binding Protein 1 (CIB1) Competitor (AID 1508620).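 Also: GST tagged CIB1 binding a fluorescein labelled alphaIIb integrin peptide tracer; top concentration of the series differs between compounds; % is scaled to controls: 0 for no effect and ±100 for the full control effect.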 A digest of the protocol:
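CIB1-GST (1 uM final) and compound incubated 15 min at room temperature before adding FITC-alphaIIb peptide tracer (100 nM final). Competition for binding read by fluorescence polarization (ex 480, em 540) after another 15 min at room temperature.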

For experiment [2], the target named is Cytochrome P450 2D6 (Homo sapiens) (UniProt P10635). The experiment can be described thus: Cytochrome P450 family 2 subfamily D member 6 (CYP2D6) small molecule antagonists: luciferase biochemical (cell-free) qHTS assay (AID 1645840; active = well fitted curve in the direction sought with a large enough effect in the repeat runs; an effect the other way counts as inactive or inconclusive; also: nearly all actives have a fitted effect of over 55% in size; also: potency is read from the fitted curve at half-maximal effect; as to activity change, negative = inhibition: series mostly up to about 57 µM; % is scaled to controls: 0 for no effect and ±100 for the full control effect). The procedure, abridged: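 P450-Glo CYP2D6 system: proluciferin substrate converted by enzyme to luciferin, read by luminescence proportional to activity. Enzyme-substrate mix with compound 10 min at room temperature, then NADPH regeneration 1 h before detection reagent.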
Chain of Cytochrome P450 2D6 (Homo sapiens) (P10635 whole entry, looked up): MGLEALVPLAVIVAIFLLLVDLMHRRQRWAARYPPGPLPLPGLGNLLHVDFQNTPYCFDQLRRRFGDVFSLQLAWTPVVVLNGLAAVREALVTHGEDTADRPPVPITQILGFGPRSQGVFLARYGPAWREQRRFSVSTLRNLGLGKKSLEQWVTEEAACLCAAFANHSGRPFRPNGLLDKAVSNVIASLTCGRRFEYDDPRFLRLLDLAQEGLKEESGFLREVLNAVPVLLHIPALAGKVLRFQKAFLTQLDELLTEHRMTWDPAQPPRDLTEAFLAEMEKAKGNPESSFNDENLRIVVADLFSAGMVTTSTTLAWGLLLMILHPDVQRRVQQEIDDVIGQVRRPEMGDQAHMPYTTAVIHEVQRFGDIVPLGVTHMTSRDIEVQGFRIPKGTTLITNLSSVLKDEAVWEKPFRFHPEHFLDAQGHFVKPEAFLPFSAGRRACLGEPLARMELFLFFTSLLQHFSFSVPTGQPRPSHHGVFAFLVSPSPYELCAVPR

Experiment [3] can be described thus: Primary qHTS for inhibitors of nuclear receptor binding SET domain protein 2 (NSD2) in an isogenic RCH-ACV NSD2 p.E1099K mutant (9B) (AID 1645876). Also: nearly all actives have a fitted effect of over 70% in size. Also: potency is read from the fitted curve at half-maximal effect. As to activity change, negative = viability loss: % is scaled to controls: 0 for no effect and ±100 for the full control effect.
Experiment [4] addresses Cytochrome P450 2C9 (Homo sapiens) (UniProt P11712). The experiment can be described thus: Cytochrome P450 family 2 subfamily C member 9 (CYP2C9) small molecule antagonists: luciferase biochemical (cell-free) qHTS assay (AID 1645842; active = well fitted curve in the direction sought with a large enough effect in the repeat runs; an effect the other way counts as inactive or inconclusive; also: nearly all actives have a fitted effect of over 55% in size; also: potency is read from the fitted curve at half-maximal effect; as to activity change, negative = inhibition: series mostly up to about 57 µM; % is scaled to controls: 0 for no effect and ±100 for the full control effect). A digest of the protocol:
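P450-Glo CYP2C9 system: proluciferin substrate with enzyme in mix containing 0.4% BSA, 10 min at room temperature, then NADPH regeneration solution added and incubated 1 h at 37C. Detection reagent stopped reaction; luminescence read after 20 min as RLU.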

Experiment [5] concerns the target N-terminal Xaa-Pro-Lys N-methyltransferase 1 (Homo sapiens) (UniProt Q9BV86). The experiment can be described thus: Confirmatory qHTS for Inhibitors of N-terminal methyltransferase 1 (NTMT1): MTaseGlo Assay (AID 1645874). Also: potency is read from the fitted curve at half-maximal effect; nearly all actives have a fitted effect of over 65% in size. The procedure, abridged: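 Inhibition was derived from luminescence after SAH-to-ATP conversion, scaled between no-enzyme and DMSO wells, then fitted by 4-parameter Hill. Conditions: 125 nM NTMT1, 100 uM SAM, 1 uM SPKRIA, 30 min RT.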

Where “and” joins values, the source holds several entries; their conditions need not be identical. Identical values can stand only once. Inconclusive results are not listed. Unmarked numbers belong to inactive results. Calls of active or inactive are those of the source. Unless noted, calls follow the shape of the dose curve; as a rule, active = well fitted curve in the direction sought with a large enough effect; inconclusive = small, poorly fitted or top-dose-only effect, or another doubt; inactive = no such curve, though single readings can be large; an effect the other way counts as inactive or inconclusive.

This passage reports Potency, activity change, negative = inhibition and activity change, negative = viability loss results from PubChem BioAssay (NCATS).

Chain of Calcium and integrin-binding protein 1 (Homo sapiens) (Q99828 whole entry, looked up): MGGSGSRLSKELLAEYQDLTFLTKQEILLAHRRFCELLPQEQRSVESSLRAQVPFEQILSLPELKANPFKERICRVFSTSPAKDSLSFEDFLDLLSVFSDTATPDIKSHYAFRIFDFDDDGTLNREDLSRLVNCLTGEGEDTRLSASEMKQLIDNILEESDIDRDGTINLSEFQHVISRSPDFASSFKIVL
Chain of Cytochrome P450 2C9 (Homo sapiens) (P11712 whole entry, looked up): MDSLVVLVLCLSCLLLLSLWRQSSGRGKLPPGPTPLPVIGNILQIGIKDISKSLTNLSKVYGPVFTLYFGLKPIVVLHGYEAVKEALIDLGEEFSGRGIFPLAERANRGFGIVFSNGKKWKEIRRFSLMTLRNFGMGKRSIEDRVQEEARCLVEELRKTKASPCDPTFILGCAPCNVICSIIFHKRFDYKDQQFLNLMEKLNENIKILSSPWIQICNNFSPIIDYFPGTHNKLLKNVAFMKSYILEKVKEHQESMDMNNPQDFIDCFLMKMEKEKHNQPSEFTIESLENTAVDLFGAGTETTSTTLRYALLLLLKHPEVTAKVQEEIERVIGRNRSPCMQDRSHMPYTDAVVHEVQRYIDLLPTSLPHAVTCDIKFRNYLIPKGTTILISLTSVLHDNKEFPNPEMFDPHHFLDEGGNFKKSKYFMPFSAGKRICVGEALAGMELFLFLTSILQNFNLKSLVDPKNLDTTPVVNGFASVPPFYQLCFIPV
Chain of N-terminal Xaa-Pro-Lys N-methyltransferase 1 (Homo sapiens) (Q9BV86 whole entry, looked up): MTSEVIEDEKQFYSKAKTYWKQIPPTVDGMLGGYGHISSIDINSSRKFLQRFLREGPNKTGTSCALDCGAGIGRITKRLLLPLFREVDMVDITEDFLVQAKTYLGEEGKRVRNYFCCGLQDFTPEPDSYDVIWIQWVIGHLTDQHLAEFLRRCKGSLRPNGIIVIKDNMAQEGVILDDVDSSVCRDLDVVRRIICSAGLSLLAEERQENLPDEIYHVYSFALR

In the case of `C[C@@H]1COCCN1c1cc(C2(S(C)(=O)=O)CC2)nc(-c2cccc3[nH]ccc23)n1`, the Potency result in experiment [1] and in experiment [2] was “inactive” each time. Besides, the Potency in experiment [3] was 0.515 µM (active).

Regarding `CCOc1cc(N2CCC(O)CC2)ccc1Nc1ncc2c(n1)N(C1CCCC1)CCC(=O)N2C`, the Potency result in experiment [1] and in experiment [2] was “inactive” each time. Further, the Potency in experiment [3] was 2.05 µM (active).

Turning to `c1ccc(-c2csc(N3CCOCC3)n2)cc1`, the Potency result in experiment [1], in experiment [2] and in experiment [3] was “inactive” in each case.

In the case of `O=C(O)CC1CCC(c2ccc(-c3ccc4nc(C(=O)NCc5ccc(OC(F)(F)F)cc5)cn4c3)cc2)CC1` (centres undefined), the Potency entry in experiment [1], in experiment [2] and in experiment [3] was “inactive” each time.

For `CC1(c2nc3c(C(N)=O)cccc3[nH]2)CCCN1` (centres undefined), the Potency entry in experiment [1], in experiment [2] and in experiment [3] was “inactive” each time.

For the molecule `CC(=O)SCC(=O)c1ccc(NS(=O)(=O)c2ccc(OCCCN(C)C)cc2)nc1`, the Potency entry in experiment [1] and in experiment [2] was “inactive” each time. In addition, the Potency in experiment [3] was 1.29 µM (active).

On to `CCOC(=O)CCN(C(=O)c1ccc2c(c1)nc(CNc1ccc(C(=N)N)cc1)n2C)c1ccccn1`, for which the Potency entry in experiment [1], in experiment [2] and in experiment [3] was “inactive” each time.

Regarding `CC(C)(C)OC(=O)N1CCC(OCc2nc(-c3ccncc3)no2)CC1`, the Potency result in experiment [1], in experiment [2] and in experiment [3] was “inactive” in each case.

As to `O=C(Nc1ccc(S(=O)(=O)Nc2nccs2)cc1)C(c1ccccc1)c1ccccc1`, the Potency result in experiment [1] and in experiment [3] was “inactive” throughout. In experiment [2], the Potency was 19 µM (active).

As to `Cc1ccc(S(=O)(=O)Cc2nc(-c3ccc(C(=O)NCc4cccnc4)cc3)oc2C)cc1`, the Potency entry in experiment [1] and in experiment [2] was “inactive” each time. Further, the Potency in experiment [3] is 0.0132 µM (active).

For `Nc1nc(Nc2ccc(S(N)(=O)=O)cc2)n(C(=S)Nc2c(F)cccc2F)n1`, the Potency result in experiment [1] and in experiment [3] was “inactive” each time. For the same molecule, in experiment [2], the Potency was 10.7 µM (active).

In the case of `CCOC(=O)c1cc(C#N)c(N2CCC(C(=O)NS(=O)(=O)Cc3ccccc3)CC2)nc1C`, the Potency entry in experiment [1], in experiment [2] and in experiment [3] was “inactive” each time.

In the case of `CCc1cc(CN2CC(C(=O)O)C2)sc1-c1noc(-c2ccc(Oc3ccccc3)cc2)n1`, the Potency entry in experiment [1] and in experiment [2] was “inactive” in each case. In addition, the Potency in experiment [3] is 10 µM (active).

For the molecule `Cc1ccccc1NC(=O)Nc1ccc(CC(=O)N(C)[C@@H](CC(C)C)C(=O)NCC[C@H](NC(=O)[C@@H]2CCCN2S(=O)(=O)c2cc(Cl)cc(Cl)c2)C(=O)O)cc1`, the Potency result in experiment [1], in experiment [2] and in experiment [3] was “inactive” in each case.

Regarding `CN(C)CC1CCOC1(c1ccccc1)c1ccccc1` (centres undefined), the Potency entry in experiment [1] and in experiment [3] was “inactive” throughout. In addition, the Potency in experiment [2] was 2.24 µM (active).

Regarding `Cc1cc(OCc2nc(-c3ccccc3Cl)cs2)ccc1OCC(=O)O`, the Potency entry in experiment [1], in experiment [2] and in experiment [3] was “inactive” throughout.

Turning to `Cc1[nH]c2ccccc2c1CCNC(=O)c1ccccc1F`, the Potency result in experiment [1] and in experiment [3] was “inactive” in each case. In addition, the Potency in experiment [2] is 21.3 µM (active).

For the molecule `CC(=O)NC1=NN(C(C)=O)C(C)(c2ccccc2)S1` (centres undefined), the Potency result in experiment [1] and in experiment [2] was “inactive” throughout. In addition, in experiment [3], the Potency was 4.59 µM (active).

Regarding `O=C(O)Cc1ccc2oc(-c3ccc(NC(=O)/C=C/c4ccc(Br)cc4)c(F)c3)nc2c1`, the Potency entry in experiment [1], in experiment [2] and in experiment [3] was “inactive” throughout.

For `Cc1ncc(CCCN(C)C)cc1Nc1ncc2c(n1)-c1ccc(C(F)(F)F)cc1NC(=S)C2`, the Potency entry in experiment [1] is “inactive”. Besides, the results for the Potency in experiment [2] and in experiment [3] were 13.5 µM (active) and 0.0916 µM (active), respectively.

Consider `COC(=O)N1CCC(n2ncc3c(N4CCOCC4)nc(-c4ccc(NC(=O)Nc5ccc(CO)cc5)cc4)nc32)CC1`, for which the Potency entry in experiment [1] is “inactive”. Further, the results for the Potency in experiment [2] and in experiment [3] were 8.49 µM (active) and 0.0163 µM (active), respectively.

For `N#Cc1cc(F)cc(-c2nc(-c3ccccn3)no2)c1`, the Potency entry in experiment [1] and in experiment [3] was “inactive” in each case. The Potency in experiment [2] is 10.7 µM (active).

As to `O=C(Cc1ccc(-c2ccccc2)cc1)NC1CCC1`, the Potency result in experiment [1], in experiment [2] and in experiment [3] was “inactive” throughout.

`CC(NC(=O)C(O)C(C)C)C(=O)NC1C(=O)N(C)CCc2ccccc21` (centres undefined): the Potency entry in experiment [1], in experiment [2] and in experiment [3] was “inactive” in each case.

As for `O=C(O)c1cc(-c2c(-c3ccccc3)nn3ccccc23)n[nH]c1=O`, the Potency result in experiment [1], in experiment [2] and in experiment [3] was “inactive” each time.

As to `CCOCc1cc(OC)c(-c2ccc(C[C@H](NC(=O)c3c(F)cccc3F)C(=O)O)cc2)c(OC)c1`, the Potency result in experiment [1], in experiment [2] and in experiment [3] was “inactive” each time.

In the case of `COc1cccc(Nc2ncnn3ccc(CN4CC[C@@H](N)[C@H](O)C4)c23)c1`, the Potency entry in experiment [1] is “inactive”. For the same molecule, the Potency in experiment [2] was 9.52 µM (active); in experiment [3], 4.68 µM (active).

As to `O=C(O)C1CN(Cc2ccc(-c3nc4cc(Cc5ccccc5F)ccc4s3)c(F)c2)C1`, the Potency entry in experiment [1] was “inactive”. Moreover, the activity change, negative = inhibition in experiment [2] was 8.94% [at 11.5 µM]. The activity change, negative = viability loss in experiment [3] was 0.892% [at 9.23 µM].

Consider `O=C(c1cn(Cc2cncn2Cc2ccc(Br)cc2)cc1-c1cccc2ccccc12)N1CCOCC1`, for which the Potency result in experiment [1] is “inactive”. Moreover, the Potency was 10.7 µM (active) in experiment [2] and 1.83 µM (active) in experiment [3].

Consider `CC(C)[C@@H]1C(=O)N(S(C)(=O)=O)[C@@H]2CCN(C(=O)/C=C/CN3CCCCC3)[C@H]21`, for which the Potency result in experiment [1], in experiment [2] and in experiment [3] was “inactive” throughout.

As to `COc1cc(Nc2nc3ccccc3nc2NS(=O)(=O)c2ccc(NC(=O)c3ccc(OC)c(C)c3)cc2)cc(OC)c1`, in experiment [1], the Potency entry was “inactive”. Further, in experiment [4], the Potency is 3.79 µM (active).

In the case of `CCCCOC(=O)NC(=O)C1c2ccccc2Oc2ccccc21`, the Potency entry in experiment [1], in experiment [2] and in experiment [3] was “inactive” throughout.

With `CCN1CCN(Cc2ccc(Nc3ncc(F)c(-c4cc(F)c5nc(C)n(C(C)C)c5c4)n3)nc2)CC1`, the Potency result in experiment [1] and in experiment [4] was “inactive” throughout. In addition, the Potency in experiment [5] is 20 µM (active); in experiment [3], 728 nM (active) and 468 nM (active).
